Experimental findings from the supplement of paper PMC12669032 are described below.

Molecules are shown by their SMILES. Unmarked numbers belong to inactive results.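 How the source made its calls: active = AUC reduced over 20% with Padj below 0.05 in at least 2 of 3 replicates; inactive = otherwise.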

The test system of the assay is Bacteroides clarus. Kind of assay: growth AUC relative to DMSO control (median of replicates) (fraction); higher = more growth (less inhibition), active = hit call of the paper. To be noted: 20 µM; 24 h. Summed up: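 For each compound at 20 µM (1% DMSO), gut bacterial monocultures seeded at OD600 0.05 grew anaerobically in mGAM at 37 °C in round-bottom 96-well plates. Hourly OD600 readings over 24 h gave growth curves whose minimum OD was set to 0. Area under these curves was normalised to the plate median of solvent-only wells, or to row and column medians on the industrial chemical plate. Values are medians of three biological replicates grown on separate days.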
With `CN(C)C(=O)Nc1ccc(Cl)c(Cl)c1`, the “growth AUC” value is 0.975.

In the case of `CCOC(=O)C1CC(=O)C(=C(O)C2CC2)C(=O)C1` (centres undefined), the “growth AUC” value is 0.965.

Turning to `COC(=O)C(C)Oc1ccc(Cl)cc1C` (centres undefined), the “growth AUC” value was 0.996.

For `FC(F)(F)C(=NOCC1OCCO1)c1ccc(Cl)cc1`, the “growth AUC” value is 1.05.

For the compound `NC(=S)Nc1cccc2ccccc12`, the “growth AUC” value was 0.991.

For the compound `CC(C)c1cc(Oc2ccccc2)cc(C(C)C)c1NC(=S)NC(C)(C)C`, the “growth AUC” value is 0.96.

Regarding `O=[N+](Nc1ccccc1)c1ccccc1`, the “growth AUC” value is 0.966.

For the compound `Cc1[nH]n(C)c(=O)c1C(=O)c1ccc(C(F)(F)F)cc1S(C)(=O)=O`, the “growth AUC” value is 0.997.

As for `O=C=NC1CCC(CC2CCC(N=C=O)CC2)CC1` (centres undefined), the “growth AUC” value is 1.03.

For `CCc1cccc(C)c1N(COC(C)C)C(=O)CCl`, the “growth AUC” value was 1.01.

As to `O=C(Nc1ccc(Cl)cc1C(O)c1ccccc1)c1ccncc1` (centres undefined), the “growth AUC” value is 0.946.

Regarding `CNC(=O)Nc1nc2ccccc2s1`, the “growth AUC” value is 0.999.

Turning to `CC(C)CNC(=O)N1CCNC1=O`, the “growth AUC” value was 1.02.

As to `C/C=C/C(=O)Oc1c(C(C)CCCCCC)cc([N+](=O)[O-])cc1[N+](=O)[O-]` (mixture of isomers), the “growth AUC” value was 0.0314 (active).

With `CCOC(=O)NCCOc1ccc(Oc2ccccc2)cc1`, the “growth AUC” value was 0.928.

Turning to `NC(=O)Cc1cccc2ccccc12`, the “growth AUC” value is 1.03.

`NS(=O)(=O)[O-].[NH4+]`: the “growth AUC” value was 1.03.

As to `COC(=O)c1ccc(C(=O)OC)cc1`, the “growth AUC” value is 0.978.

On to `Nc1cc(Cl)nc(C(=O)O)c1Cl`, for which the “growth AUC” value is 1.04.

Regarding `CCc1cccc(C)c1N(C(=O)C(=O)O)[C@@H](C)C(=O)O`, the “growth AUC” value is 1.02.

Regarding `O=S(=O)(Oc1ccc(Cl)cc1)c1ccccc1`, the “growth AUC” value was 0.967.

As for `Oc1ccc2nc(-c3cscn3)[nH]c2c1`, the “growth AUC” value is 0.955.

Take `COC(=O)c1csc(C)c1S(=O)(=O)NC(=O)n1nc(OC)n(C)c1=O`: the “growth AUC” value was 1.

As to `CCCCOCN(C(=O)CS(=O)(=O)[O-])c1c(CC)cccc1CC.[Na+]`, the “growth AUC” value is 0.997.

On to `O.O.O=[N+]([O-])c1ccc([O-])cc1.[Na+]`, for which the “growth AUC” value was 1.

Regarding `COCC(=O)N(c1c(C)cccc1C(=O)O)C(C)C(=O)O` (centres undefined), the “growth AUC” value is 0.979.

Regarding `O=C(O)COc1ccc(Cl)cc1CO`, the “growth AUC” value was 0.995.

Turning to `CCOc1ccc2c(c1)C(C)=CC(C)(C)N2`, the “growth AUC” value is 1.

`CC(C)CCCCCOC(=O)C(C)Oc1ccc(Cl)cc1Cl` (centres undefined): the “growth AUC” value is 1.03.

On to `[S]`, for which the “growth AUC” value is 1.

Consider `CCCC(C)(C)C(=O)Nc1ccc(Cl)cc1`, for which the “growth AUC” value is 1.01.

Take `CSc1nnc(C(C)(C)C)c(=O)n1/N=C/C(C)C`: the “growth AUC” value is 1.04.

Turning to `O=C(O)CCCc1c[nH]c2ccccc12`, the “growth AUC” value is 1.01.

As for `C=C1C[C@]23C[C@@]1(O)CC[C@H]2[C@@]12C=C[C@H](O)[C@@](C)(C(=O)O1)[C@H]2[C@@H]3C(=O)O`, the “growth AUC” value was 0.999.

Consider `Nc1ccc(S(=O)(=O)Nc2nccs2)cc1`, for which the “growth AUC” value was 0.992.

As to `CCCCCCCCCC[N+](C)(C)Cc1ccccc1.[Cl-]`, the “growth AUC” value is 0.987.

On to `CN1CCC[C@H]1c1cccnc1`, for which the “growth AUC” value was 0.997.

`O=C1NCCN1`: the “growth AUC” value was 1.02.

Turning to `O=C(O)COc1cccc(Cl)c1Cl`, the “growth AUC” value was 0.971.
